Measurements as given in PubChem BioAssay AID1463 (National Center for Advancing Translational Sciences (NCATS), 2008).
Out of some 280,000 compounds screened, about 2,600 (0.93%) were called active. A call without a number means that no potency is given here. Not shown: some 8% with an inconclusive outcome. Calls come from the whole dose curve; as a rule, active = well fitted curve in the direction sought with a large enough effect; inconclusive = small, poorly fitted or top-dose-only effect; inactive = flat fitted curve, though single readings scatter. This excerpt belongs to a sample that is enriched for actives.
Potency is the fitted concentration of half-maximal effect; tags give direction and shape of the fitted curve or compound fluorescence and quenching.

Assay: Counterscreen qHTS for Inhibitors of Tau Fibril Formation, Fluorescence Polarization; note: nearly all actives have a fitted effect of over 55% in size
Details: tau K18 P301L (four-repeat tau fragment) Alexa594 fluorescence, heparin fibrillization; series mostly up to 57.7 µM
Method in brief: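 Human K18 P301L tau (15 uM unlabeled plus 0.24 uM Alexa 594-labeled, final) in 100 mM sodium acetate pH 7 was mixed with compound and 20 uM heparin and incubated 6 hr at 37 C.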
With `Cc1cc(C)c(/C=C/c2onc(C)c2S(=O)(=O)N2CCC(C(=O)Nc3ccc(Cl)cc3C)CC2)c(C)c1` the Potency was “inactive”. With `O=C(Nc1cc(Cl)cc(Cl)c1)c1ccc2c(c1)N(Cc1cccc(Cl)c1)C(=O)c1ccccc1S2=O` (stereo not drawn) the Potency was “inactive”. In the case of `COc1ccc(-c2csc(Nc3ccc(O)cc3)n2)cc1`, the Potency is reported as 11.2 µM [quencher] (active). In the case of `O=c1c(-c2ccccc2)coc2cc(O)ccc12`, the Potency is reported as “inactive”. In the case of `COc1cccc(Nc2nc(N)c([N+](=O)[O-])c(NCc3ccco3)n2)c1`, the Potency is reported as 3.16 µM [quencher] (active). With `Cc1ccc2nc(-c3ccc(O)cc3)c(Nc3ccc4c(c3)OCO4)n2c1` the Potency was 17.8 µM [quencher] (active). In the case of `CCc1ccc(NC(=O)c2sc3nc4c(cc3c2N)CN(CC)CC4)cc1`, the Potency is reported as 20 µM [quencher] (active). With `CCC(=O)Nc1c(C(=O)N2CCN(c3ccc(F)cc3)CC2)oc2ccccc12` the Potency was “inactive”. In the case of `Clc1ccc(Nc2nc(-c3cccs3)cs2)nc1`, the Potency is reported as 14.1 µM [quencher] (active). For `O=C(COc1ccccc1)NCc1ccc2c(c1)CCN2C(=O)c1ccc(F)cc1`, the Potency was “inactive”. With `COc1ccc2[nH]cc(/C=C(/C#N)S(=O)(=O)c3ccccc3)c2c1` the Potency was 25.1 µM [quencher] (active). With `CCOC(=O)c1ccc(NC(=O)c2c(NCc3cccc(OC)c3)sc3c2CCC3)cc1` the Potency was “inactive”. For `COc1ccccc1/C=C/c1nc(C#N)c(NC(C)c2ccccc2)o1` (stereo not drawn), the Potency was 11.2 µM [quencher] (active). For `Cc1nc2c(-c3ccccc3)c(C)nn2c(C)c1CCC(=O)NCCc1ccccc1`, the Potency was “inactive”. In the case of `Cc1cc(N/N=C/c2ccccc2F)c2ccccc2n1`, the Potency is reported as “inactive”. With `COc1ccc(-c2nnc(SCC(=O)Nc3ccc(C(C)C)cc3)nc2-c2ccc(OC)c(OC)c2)cc1OC` the Potency was “inactive”. For `COc1ccc(/C=N/NC(=O)c2cccc(C(F)(F)F)c2)cc1`, the Potency was “inactive”. In the case of `COc1ccc(NC(=O)NC(C)c2c(-n3cccc3)sc(C)c2C)cc1OC` (stereo not drawn), the Potency is reported as 15.8 µM [quencher] (active). With `COc1cccc(-c2nc(Nc3ccncc3)c3ccccc3n2)c1` the Potency was 10 µM [quencher] (active). In the case of `COc1cc(OC)c(OC)cc1/C=C/c1nc2ccccc2c(=O)n1-c1ccc(Br)c(C)c1`, the Potency is reported as “inactive”. With `COc1cccc(Nc2nc3ccccc3c3nncn23)c1` the Potency was “inactive”. For `COc1ccc2c(c1OC)C(=O)c1ccccc1C2=O`, the Potency was “inactive”. For `O=C(CCS(=O)(=O)c1ccccc1)N(Cc1cccnc1)c1nc2c(F)cccc2s1`, the Potency was “inactive”. With `CCOc1ccccc1NC(=O)CN1CCCN(Cc2cccc(Cl)c2)S1(=O)=O` the Potency was “inactive”. In the case of `COc1ccc(C(=O)NCC(c2ccc(N(C)C)cc2)N2CCc3ccccc32)c(OC)c1` (stereo not drawn), the Potency is reported as “inactive”. For `Fc1cc(F)c2nc(Nc3nc4c(F)cccc4s3)sc2c1`, the Potency was “inactive”. With `CCN(C(=O)Cn1cnc2sc(C)c(S(=O)(=O)N3CCN(c4ncccn4)CC3)c2c1=O)c1ccccc1F` the Potency was “inactive”. In the case of `CCN(CC)C(=O)CSc1nc2cc3c(cc2c(=O)n1CCCC(=O)NCc1ccc2c(c1)OCO2)OCO3`, the Potency is reported as “inactive”. In the case of `Cc1ccc(Nc2ccccc2N)cc1`, the Potency is reported as “inactive”. For `CN(C)c1ccc(/C=N/N(Cc2ccccc2)c2ccccc2)cc1`, the Potency was “inactive”. In the case of `c1ccc(Nc2n[nH]nc2-c2ccccc2)cc1`, the Potency is reported as “inactive”. With `CSc1nc(-c2ccccc2Cl)nc2c1Cc1c(CO)cnc(C)c1O2` the Potency was “inactive”. For `CCN(CC)c1ccc(NC(=O)CN2C(=O)c3cccnc3Oc3ccc(Cl)cc32)c(C)c1`, the Potency was “inactive”. In the case of `COc1ccc(C)cc1-n1c(-c2ccc(C)cc2)cc2c1CC(C)(C)CC2=O`, the Potency is reported as “inactive”. In the case of `CC(=O)N1CCc2cc(S(=O)(=O)NC(Cc3ccccc3)C(=O)NCc3ccc(C)cc3)ccc21` (stereo not drawn), the Potency is reported as “inactive”. For `O=C(NCc1ccccc1)c1cccc(NC(=O)N2CCSc3ncccc32)c1`, the Potency was “inactive”. For `O=C(CC(c1cccs1)N1Cc2ccccc2C1=O)Nc1ccc(F)cc1F` (stereo not drawn), the Potency was “inactive”. With `COc1ccc(C)cc1NC(=O)CCc1c(C)nn(-c2ccc(N3CCOCC3)nn2)c1C` the Potency was “inactive”. For `O=C(O)C1CCN(c2ccc([N+](=O)[O-])cc2[N+](=O)[O-])CC1`, the Potency was “inactive”. In the case of `CCc1ccc(C2C(C(=O)Nc3ccccc3)=C(C)Nc3c(C(=O)Nc4ccc(C)cc4)cnn32)cc1` (stereo not drawn), the Potency is reported as “inactive”. In the case of `O=C(N/N=C/c1ccc(OCc2ccccc2)cc1)c1ccc(O)cc1`, the Potency is reported as “inactive”. For `O=C(N/N=C/c1ccccn1)c1cccnc1`, the Potency was “inactive”. For `O=C(N/N=C/c1sc(N2CCCCC2)nc1-c1cccs1)c1cccnc1`, the Potency was 15.8 µM [quencher] (active). For `Cc1c(NC(=O)C(C)(C)C)cccc1-c1nc2ccccc2s1`, the Potency was “inactive”. For `O=C(NC1CC1)c1ccc2c(c1)NC(=O)c1ccccc1S2`, the Potency was “inactive”. In the case of `Cc1ccc(C(=O)Nc2c(C(=O)NC(C)(C)C)oc3ccccc23)cc1`, the Potency is reported as “inactive”. With `COc1ccc(NC(=O)c2sc(N)nc2-c2ccccc2)cc1` the Potency was “inactive”. For `CCC1CCCCN1C(=O)Cn1c(=O)n(CCCCCC(=O)NCc2ccccc2)c(=O)c2sccc21` (stereo not drawn), the Potency was “inactive”. For `Cc1ccc(-c2csc(-c3c[nH]c4ccccc34)n2)cc1`, the Potency was 7.08 µM [quencher] (active). For `COc1cccc(/C=N/NC(=O)c2[nH]nc3c2CCc2ccccc2-3)c1O`, the Potency was “inactive”. In the case of `CCOC(=O)C1CCN(C(=O)Nc2cccc(OC)c2)CC1`, the Potency is reported as “inactive”. For `CC(Nc1oc(-c2ccccc2)nc1-c1ccccc1)c1ccccc1` (stereo not drawn), the Potency was “inactive”. With `COc1ccc(CNC(=O)CCCn2nc(C)c([N+](=O)[O-])c2C)cc1` the Potency was “inactive”. In the case of `COc1ccccc1Nc1c2c(nc3ccc(NC(=O)/C=C/c4cc(OC)c(OC)c(OC)c4)cc13)CCCC2`, the Potency is reported as 10 µM [quencher] (active). In the case of `COc1cccc(Nc2nnc(SCC(=O)N3CC(C)OC(C)C3)s2)c1` (stereo not drawn), the Potency is reported as “inactive”. For `CCc1ccc(NC(=O)C2CCCN2S(=O)(=O)c2ccc3nc(-c4ccccc4)[nH]c3c2)cc1` (stereo not drawn), the Potency was 25.1 µM [quencher] (active). For `Cc1cc2c(cc3c(SCc4nc(-c5ccccc5)oc4C)nnc(C)n32)o1`, the Potency was “inactive”. In the case of `Cc1ccc(CSc2nc3ccsc3c(=O)n2CCC(C)C)cc1`, the Potency is reported as “inactive”. For `COc1ccc(/C=C/c2nc(C#N)c(NCc3ccc(F)cc3)o2)cc1OC`, the Potency was “inactive”. For `Fc1ccc2[nH]c3c(N4CCSCC4)ncnc3c2c1`, the Potency was “inactive”. With `CCc1ccc(CN(Cc2ccco2)C(=O)c2ccccc2Cl)cc1` the Potency was “inactive”. For `COc1cccc(NC(=O)Nc2ccc3c(c2)N(C)C(=O)c2ccccc2S3)c1`, the Potency was “inactive”. In the case of `O=C(CN1CCN(c2ccc(O)cc2)CC1)Nc1cc(S(=O)(=O)N2CCOCC2)ccc1Cl`, the Potency is reported as “inactive”. In the case of `CSC(=S)N/N=C/c1c[nH]c2ccccc12`, the Potency is reported as 12.6 µM [quencher] (active). For `CCc1nnc(NC(=O)C2CCCN2S(=O)(=O)c2ccccc2)s1` (stereo not drawn), the Potency was “inactive”. In the case of `Cn1c(=O)c2c(ncn2CC(=O)Nc2cccc(C(F)(F)F)c2)n(C)c1=O`, the Potency is reported as “inactive”. In the case of `COc1ccc(OC)c(NC(=O)CCN2CCC(C)CC2)c1`, the Potency is reported as “inactive”. For `O=C(CCn1ccc2cc(S(=O)(=O)N3CCCC3)ccc21)NCc1cccc(Cl)c1`, the Potency was “inactive”. For `Cc1ccc(/C=C(\C#N)C(=O)Nc2cc(C)ccc2C)cc1`, the Potency was “inactive”. With `CCOC(=O)C1CCCN(C(=O)c2ccc3c(c2)sc2nc(-c4ccc(CC)cc4)cn23)C1` (stereo not drawn) the Potency was “inactive”. In the case of `Cn1c(=O)c2c(nc(NCCc3ccccc3)n2Cc2ccccc2Br)n(C)c1=O`, the Potency is reported as “inactive”. In the case of `COc1ccc(NC(=O)CSc2nccn2C2CCCC2)cc1OC`, the Potency is reported as “inactive”. In the case of `CC1=C(C(=O)OCC(C)C)C(c2ccc(OCc3ccccc3)cc2)N2C(=O)CCSC2=N1` (stereo not drawn), the Potency is reported as “inactive”. With `COC(=O)c1ccc(NC(=O)c2cnn(-c3ccc(Cl)cc3)c2C2CCN(C(=O)OC(C)(C)C)CC2)cc1` the Potency was “inactive”. For `CC(=O)Nc1ccc(NC(=O)CSc2ncnc3c2cnn3Cc2ccccc2)cc1`, the Potency was “inactive”. For `CCN1CCN(C(=O)c2cc3cc4ccc(OC)cc4nc3s2)CC1`, the Potency was “inactive”. For `C[n+]1ccc(/C=C/c2c[nH]c3ccccc23)cc1`, the Potency was “inactive”. With `CCOC(=O)c1ccc(NC(=O)CCn2cnnn2)cc1` the Potency was “inactive”. In the case of `Cc1cc(Nc2ccccc2)n(C(=O)c2ccc(N)cc2)n1`, the Potency is reported as 25.1 µM [quencher] (active). For `Cc1cc(NC(=O)Nc2ccccc2)n(-c2ccccc2)n1`, the Potency was “inactive”. For `COc1ccc(Nc2ncc(C(=O)Nc3cc(C)ccc3OC)c3ccccc23)cc1`, the Potency was 3.55 µM [quencher] (active). In the case of `Cc1cc(/C=N/NC(=O)c2cccnc2)c(C)n1CC(C)C`, the Potency is reported as “inactive”. For `Cc1ccc(S(=O)(=O)NCc2nc3nc(C)cc(C)n3n2)cc1`, the Potency was “inactive”. In the case of `CCSC1=C(C#N)C(=O)n2c1cc1c2CCCC1`, the Potency is reported as 31.6 µM [quencher] (active). With `COc1ccc(CCNC(=O)c2ccc(-n3c(C)cc4c3CCCC4)cc2)cc1OC` the Potency was “inactive”. In the case of `Cc1cccc(-n2ccnc2SCC(=O)Nc2cc(C(F)(F)F)ccc2Cl)c1`, the Potency is reported as “inactive”. With `COc1ccc(OC)c(NC(=O)CN2CCCN(Cc3cc(C)ccc3C)S2(=O)=O)c1` the Potency was “inactive”. In the case of `Cc1cc2c(cc1C)C(c1cccc(OC(C)C)c1)CC(=O)N2` (stereo not drawn), the Potency is reported as “inactive”. With `Nc1cccc(-c2cc(-c3ccccc3)nc(-c3cccc(N)c3)n2)c1` the Potency was 2.51 µM [quencher] (active). With `Cc1ccc2nc(-c3cccnc3)c(NC3CCCC3)n2c1` the Potency was “inactive”. With `Nc1cccc(CCc2nc3ccccc3[nH]2)c1` the Potency was “inactive”. With `CCN1CCN(c2ncnc3c2cnn3-c2ccc(C)c(C)c2)CC1` the Potency was “inactive”. For `Cc1ccc(NC(=O)Nc2cccc(C(F)(F)F)c2)nc1`, the Potency was “inactive”. In the case of `COc1ccccc1CSc1ncc(-c2ccc([N+](=O)[O-])cc2)[nH]1`, the Potency is reported as 28.2 µM [quencher] (active). In the case of `CCn1c2ccccc2c2cc(NC(=O)Nc3ccc([N+](=O)[O-])cc3C)ccc21`, the Potency is reported as 8.91 µM [quencher] (active). In the case of `O=C(CCN1C(=O)c2ccccc2C1=O)Nc1ccncc1`, the Potency is reported as “inactive”. In the case of `Cc1ccccc1CNC(=O)c1cccc(NC(=O)c2nsc3ccccc23)c1`, the Potency is reported as “inactive”. In the case of `CCC(=O)N1CCc2cc(CNS(=O)(=O)c3ccc(Br)s3)ccc21`, the Potency is reported as “inactive”.
